The supplement of paper PMC10849652
About 8,800 targets were measured; listed, in parts, are those with a hit and a random draw of the rest. About 0.5% of all pairs of compound and target were hits. Unmarked numbers belong to inactive results.

What was measured:
Experiment in all cases: log2 fold change, soluble protein after heating vs DMSO (PISA); higher = thermal stabilisation; K562 lysate, 10 uM; active = over 0.2 and 3.5 SD of the protein, either way, in both replicates (recomputed)
vemurafenib = compound: CCCS(=O)(=O)Nc1ccc(F)c(C(=O)c2c[nH]c3ncc(-c4ccc(Cl)cc4)cc23)c1F [vemurafenib]
Procedure, shortened: (§1)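 Values give the log-two fold change in thermal stability against solvent controls, from duplicates. Crude K562 extract at 1 mg/mL protein, made by dounce homogenisation in PBS pH 7.4 with 1 mM MgCl2, was treated with 10 μM compound for 30 min. After 3 min heating across 48°C-58°C, aliquots were pooled, adjusted to 0.5% NP-40 at 4°C and centrifuged at 21,000xg for 90 min. The supernatant was measured by TMTpro 16plex LC-MS/MS with channel sums equalised.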

[1] = compound: CCCS(=O)(=O)Nc1ccc(F)c(C(=O)c2c[nH]c3ncc(Cl)cc23)c1F
Procedure, shortened: as §1

barasertib = compound: CCN(CCCOc1ccc2c(Nc3cc(CC(=O)Nc4cccc(F)c4)[nH]n3)ncnc2c1)CCOP(=O)(O)O [barasertib]
Procedure, shortened: as §1

[2] = compound: CC[C@@H]1C(=O)N(C)c2cnc(Nc3ccc(C(=O)NC4CCN(C)CC4)cc3OC)nc2N1C1CCCC1
Procedure, shortened: as §1

volasertib = compound: CC[C@@H]1C(=O)N(C)c2cnc(Nc3ccc(C(=O)N[C@H]4CC[C@H](N5CCN(CC6CC6)CC5)CC4)cc3OC)nc2N1C(C)C [volasertib]
Procedure, shortened: as §1

[3] = compound: CCn1c(C(=O)N(C2CC2)C2CC2)cc2c3c(ncn3C)c(Nc3cc(C)n(C)n3)nc21
Procedure, shortened: as §1

[4] = compound: CCn1cc(-c2ccnc3[nH]c(-c4cccc(CN(C)C)c4)cc23)c(-c2ccc(NC(=O)N(C)C)cc2)n1
Procedure, shortened: as §1

[5] = compound: CN1CCC(CNc2ccc3ncc(-c4cccc(OC(F)(F)F)c4)n3n2)CC1
Procedure, shortened: as §1

saracatinib = compound: CN1CCN(CCOc2cc(OC3CCOCC3)c3c(Nc4c(Cl)ccc5c4OCO5)ncnc3c2)CC1 [saracatinib]
Procedure, shortened: as §1

sotrastaurin = compound: CN1CCN(c2nc(C3=C(c4c[nH]c5ccccc45)C(=O)NC3=O)c3ccccc3n2)CC1 [sotrastaurin]
Procedure, shortened: as §1

alvocidib = compound: CN1CC[C@H](c2c(O)cc(O)c3c(=O)cc(-c4ccccc4Cl)oc23)[C@H](O)C1 [alvocidib]
Procedure, shortened: as §1

Tubastatin A = compound: CN1CCc2c(c3ccccc3n2Cc2ccc(C(=O)NO)cc2)C1 [Tubastatin A]
Procedure, shortened: as §1

[6] = compound: CNC(=O)C1=CC=CC=C1NC2=NC(=NC=C2Cl)NC3=C(C=C(C=C3)N4CCOCC4)OC
Procedure, shortened: as §1

defactinib = compound: CNC(=O)c1ccc(Nc2ncc(C(F)(F)F)c(NCc3nccnc3N(C)S(C)(=O)=O)n2)cc1 [defactinib]
Procedure, shortened: as §1

[7] = compound: CNc1nc(-c2ccc3c(N)n[nH]c3c2)cc(N2C[C@@H](C(=O)NC3CCCCC3)CC[C@H]2C)n1
Procedure, shortened: as §1

encorafenib = compound: COC(=O)N[C@@H](C)CNc1nccc(-c2cn(C(C)C)nc2-c2cc(Cl)cc(NS(C)(=O)=O)c2F)n1 [encorafenib]
Procedure, shortened: as §1

[8] = compound: COC(=O)[C@H](CCSC)NC(=O)C1=C(C=C(C=C1)NC[C@H](CS)N)C2=CC=CC=C2
Procedure, shortened: as §1

alisertib = compound: COc1cc(Nc2ncc3c(n2)-c2ccc(Cl)cc2C(c2c(F)cccc2OC)=NC3)ccc1C(=O)O [alisertib]
Procedure, shortened: as §1

[9] = compound: COc1cc2nc(-c3cc(F)ccc3O)nc(N[C@@H]3CNC[C@H]3C(C)(C)O)c2cc1OC
Procedure, shortened: as §1

gefitinib = compound: COc1cc2ncnc(Nc3ccc(F)c(Cl)c3)c2cc1OCCCN1CCOCC1 [gefitinib]
Procedure, shortened: as §1

UniProt Q9Y287, sequence (Q9Y287 whole entry, looked up): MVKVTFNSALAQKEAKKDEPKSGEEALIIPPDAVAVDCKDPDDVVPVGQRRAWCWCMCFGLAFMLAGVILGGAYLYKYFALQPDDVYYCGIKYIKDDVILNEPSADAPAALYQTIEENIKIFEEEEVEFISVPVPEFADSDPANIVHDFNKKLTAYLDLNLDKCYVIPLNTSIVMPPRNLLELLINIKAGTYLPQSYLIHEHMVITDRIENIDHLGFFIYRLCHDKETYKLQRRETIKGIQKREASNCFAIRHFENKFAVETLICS
UniProt P22692, sequence (P22692 whole entry, looked up): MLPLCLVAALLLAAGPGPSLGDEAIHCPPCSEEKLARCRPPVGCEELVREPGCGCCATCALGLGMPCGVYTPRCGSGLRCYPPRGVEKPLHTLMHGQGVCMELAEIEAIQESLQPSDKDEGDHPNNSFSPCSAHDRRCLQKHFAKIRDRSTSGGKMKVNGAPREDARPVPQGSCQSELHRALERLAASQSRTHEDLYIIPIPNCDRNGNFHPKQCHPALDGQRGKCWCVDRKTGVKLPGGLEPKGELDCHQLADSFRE
UniProt Q96A47, sequence (Q96A47 whole entry, looked up): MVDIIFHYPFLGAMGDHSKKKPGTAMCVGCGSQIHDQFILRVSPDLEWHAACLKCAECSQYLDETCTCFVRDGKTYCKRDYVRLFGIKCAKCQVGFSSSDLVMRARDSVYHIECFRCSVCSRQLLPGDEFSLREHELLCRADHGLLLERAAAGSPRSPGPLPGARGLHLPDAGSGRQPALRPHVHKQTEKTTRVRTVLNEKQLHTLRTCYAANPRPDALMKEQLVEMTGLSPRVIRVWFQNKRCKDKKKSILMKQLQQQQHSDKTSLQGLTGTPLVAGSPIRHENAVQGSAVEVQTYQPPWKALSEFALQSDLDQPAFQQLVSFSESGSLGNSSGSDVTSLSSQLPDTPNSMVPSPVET
UniProt Q8IWB1, sequence (Q8IWB1 whole entry, looked up): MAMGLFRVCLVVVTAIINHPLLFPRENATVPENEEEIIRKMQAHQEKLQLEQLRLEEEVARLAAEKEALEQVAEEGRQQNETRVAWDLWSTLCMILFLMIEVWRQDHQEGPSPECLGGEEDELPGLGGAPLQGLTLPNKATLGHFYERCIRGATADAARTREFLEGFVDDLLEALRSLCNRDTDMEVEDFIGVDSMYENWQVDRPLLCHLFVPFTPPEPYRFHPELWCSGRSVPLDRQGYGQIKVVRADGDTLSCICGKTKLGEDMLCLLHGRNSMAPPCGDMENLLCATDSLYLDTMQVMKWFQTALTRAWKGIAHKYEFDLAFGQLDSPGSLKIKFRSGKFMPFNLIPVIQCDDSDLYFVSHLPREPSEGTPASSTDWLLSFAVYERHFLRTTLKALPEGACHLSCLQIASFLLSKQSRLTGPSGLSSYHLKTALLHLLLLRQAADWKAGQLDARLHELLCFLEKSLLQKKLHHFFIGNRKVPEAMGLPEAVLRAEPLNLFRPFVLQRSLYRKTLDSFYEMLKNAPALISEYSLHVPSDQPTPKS
UniProt O60547, sequence (O60547 whole entry, looked up): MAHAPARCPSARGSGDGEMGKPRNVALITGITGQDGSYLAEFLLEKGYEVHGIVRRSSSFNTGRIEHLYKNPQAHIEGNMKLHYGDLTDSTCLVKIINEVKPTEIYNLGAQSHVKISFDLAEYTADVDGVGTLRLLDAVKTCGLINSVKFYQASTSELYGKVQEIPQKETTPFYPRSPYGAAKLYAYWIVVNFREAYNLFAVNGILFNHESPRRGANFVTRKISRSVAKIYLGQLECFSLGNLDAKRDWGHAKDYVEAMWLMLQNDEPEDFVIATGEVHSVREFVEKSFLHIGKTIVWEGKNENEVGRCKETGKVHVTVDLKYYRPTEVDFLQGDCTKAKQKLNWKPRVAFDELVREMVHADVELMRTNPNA
UniProt P52333, sequence (P52333 whole entry, looked up): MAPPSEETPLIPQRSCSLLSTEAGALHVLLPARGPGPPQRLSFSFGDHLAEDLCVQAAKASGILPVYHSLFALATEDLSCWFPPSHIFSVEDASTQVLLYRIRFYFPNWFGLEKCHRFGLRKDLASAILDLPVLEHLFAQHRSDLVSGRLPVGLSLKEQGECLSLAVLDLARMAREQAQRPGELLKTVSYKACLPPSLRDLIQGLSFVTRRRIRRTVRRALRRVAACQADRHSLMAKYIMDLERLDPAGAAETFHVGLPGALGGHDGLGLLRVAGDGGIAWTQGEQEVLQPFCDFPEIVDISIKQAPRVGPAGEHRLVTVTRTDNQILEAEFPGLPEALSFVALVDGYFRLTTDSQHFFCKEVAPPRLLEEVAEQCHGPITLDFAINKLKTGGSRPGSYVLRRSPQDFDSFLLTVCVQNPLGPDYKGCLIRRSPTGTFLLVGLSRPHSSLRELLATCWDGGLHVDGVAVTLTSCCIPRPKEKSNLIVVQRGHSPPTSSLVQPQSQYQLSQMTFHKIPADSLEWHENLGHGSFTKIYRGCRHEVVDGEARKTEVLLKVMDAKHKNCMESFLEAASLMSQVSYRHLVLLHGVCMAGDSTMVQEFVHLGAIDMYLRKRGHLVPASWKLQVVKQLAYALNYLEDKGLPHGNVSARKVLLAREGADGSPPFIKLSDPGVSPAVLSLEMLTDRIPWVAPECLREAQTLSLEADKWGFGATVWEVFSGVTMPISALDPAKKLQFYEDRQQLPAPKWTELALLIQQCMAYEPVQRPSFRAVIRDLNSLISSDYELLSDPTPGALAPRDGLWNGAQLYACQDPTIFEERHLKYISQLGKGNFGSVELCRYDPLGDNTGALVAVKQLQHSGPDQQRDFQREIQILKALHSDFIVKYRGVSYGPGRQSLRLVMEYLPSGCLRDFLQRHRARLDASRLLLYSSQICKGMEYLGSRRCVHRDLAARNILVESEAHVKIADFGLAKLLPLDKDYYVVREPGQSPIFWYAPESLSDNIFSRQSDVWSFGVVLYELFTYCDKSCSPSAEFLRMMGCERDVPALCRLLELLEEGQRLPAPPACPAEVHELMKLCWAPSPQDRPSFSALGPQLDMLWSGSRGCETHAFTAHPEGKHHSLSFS
UniProt Q9NSC5, sequence (Q9NSC5 whole entry, looked up): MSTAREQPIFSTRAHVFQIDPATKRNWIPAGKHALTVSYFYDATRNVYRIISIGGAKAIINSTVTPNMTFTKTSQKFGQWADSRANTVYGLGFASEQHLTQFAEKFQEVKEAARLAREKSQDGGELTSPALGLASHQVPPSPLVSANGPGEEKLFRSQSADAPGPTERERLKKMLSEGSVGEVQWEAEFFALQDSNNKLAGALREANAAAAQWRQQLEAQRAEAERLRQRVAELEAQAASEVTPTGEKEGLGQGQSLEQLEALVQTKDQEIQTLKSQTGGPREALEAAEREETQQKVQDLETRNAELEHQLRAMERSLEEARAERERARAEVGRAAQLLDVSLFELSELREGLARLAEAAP
UniProt Q9P2P5, sequence (Q9P2P5 whole entry, looked up): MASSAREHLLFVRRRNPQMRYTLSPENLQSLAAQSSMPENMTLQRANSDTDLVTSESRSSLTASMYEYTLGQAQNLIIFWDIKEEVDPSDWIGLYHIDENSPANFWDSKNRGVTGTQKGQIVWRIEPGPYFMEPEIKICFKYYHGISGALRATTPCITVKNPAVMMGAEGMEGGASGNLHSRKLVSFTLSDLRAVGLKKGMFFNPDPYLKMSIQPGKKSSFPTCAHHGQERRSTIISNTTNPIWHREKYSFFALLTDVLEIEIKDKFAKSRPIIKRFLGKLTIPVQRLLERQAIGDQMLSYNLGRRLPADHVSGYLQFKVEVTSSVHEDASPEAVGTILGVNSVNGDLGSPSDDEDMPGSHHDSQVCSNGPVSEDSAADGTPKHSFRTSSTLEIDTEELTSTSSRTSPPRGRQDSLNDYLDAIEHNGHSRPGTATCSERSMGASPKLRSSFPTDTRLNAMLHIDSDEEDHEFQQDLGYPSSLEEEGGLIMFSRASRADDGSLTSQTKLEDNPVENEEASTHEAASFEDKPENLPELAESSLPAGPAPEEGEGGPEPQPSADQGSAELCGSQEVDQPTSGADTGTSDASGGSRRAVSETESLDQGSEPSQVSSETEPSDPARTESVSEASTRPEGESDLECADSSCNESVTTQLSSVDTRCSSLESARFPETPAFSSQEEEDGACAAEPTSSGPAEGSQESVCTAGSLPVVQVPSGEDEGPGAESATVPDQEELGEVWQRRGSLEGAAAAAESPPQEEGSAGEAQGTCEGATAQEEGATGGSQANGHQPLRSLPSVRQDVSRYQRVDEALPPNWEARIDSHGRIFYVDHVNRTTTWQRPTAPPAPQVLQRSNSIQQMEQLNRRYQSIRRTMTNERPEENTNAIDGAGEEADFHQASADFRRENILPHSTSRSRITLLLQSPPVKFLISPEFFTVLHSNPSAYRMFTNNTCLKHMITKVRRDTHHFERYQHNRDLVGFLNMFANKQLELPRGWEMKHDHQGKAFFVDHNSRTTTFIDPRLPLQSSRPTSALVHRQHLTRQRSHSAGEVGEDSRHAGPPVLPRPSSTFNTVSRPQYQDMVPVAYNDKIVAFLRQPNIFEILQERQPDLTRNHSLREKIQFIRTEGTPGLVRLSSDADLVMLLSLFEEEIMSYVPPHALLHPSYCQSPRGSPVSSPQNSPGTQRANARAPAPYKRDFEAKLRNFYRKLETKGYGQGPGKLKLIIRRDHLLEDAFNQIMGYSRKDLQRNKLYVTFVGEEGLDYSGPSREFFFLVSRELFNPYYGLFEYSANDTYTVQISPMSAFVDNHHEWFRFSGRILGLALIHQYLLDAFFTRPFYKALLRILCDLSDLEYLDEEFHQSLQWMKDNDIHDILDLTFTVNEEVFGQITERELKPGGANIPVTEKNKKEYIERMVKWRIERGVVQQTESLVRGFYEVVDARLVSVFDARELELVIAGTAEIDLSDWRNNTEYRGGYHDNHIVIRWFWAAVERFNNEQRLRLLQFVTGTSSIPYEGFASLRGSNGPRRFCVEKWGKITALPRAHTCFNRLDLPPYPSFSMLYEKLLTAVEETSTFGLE
UniProt P17096, sequence (P17096 whole entry, looked up): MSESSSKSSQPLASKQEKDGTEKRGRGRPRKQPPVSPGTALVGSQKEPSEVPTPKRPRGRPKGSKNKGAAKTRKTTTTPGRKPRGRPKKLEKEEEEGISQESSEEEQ

Target | log2 fold change (vemurafenib) | log2 fold change [1] | log2 fold change (barasertib) | log2 fold change [2] | log2 fold change (volasertib) | log2 fold change [3] | log2 fold change [4] | log2 fold change [5] | log2 fold change (saracatinib) | log2 fold change (sotrastaurin) | log2 fold change (alvocidib) | log2 fold change (Tubastatin A) | log2 fold change [6] | log2 fold change (defactinib) | log2 fold change [7] | log2 fold change (encorafenib) | log2 fold change [8] | log2 fold change (alisertib) | log2 fold change [9] | log2 fold change (gefitinib)
HMGA1 (UniProt P17096) | 0.023 | -0.011 | -0.05 | 0.051 | 0.02 | -0.04 | -0.323 (active) | 0.131 | -0.001 | 0.012 | -0.108 | 0.066 | -0.001 | -0.007 | 0.023 | -0.005 | -0.018 | 0.046 | 0.011 | -0.027
HSD17B12 (UniProt Q53GQ0) | 0.073 | 0.005 | 0.047 | 0.003 | -0.096 | -0.024 | -0.304 (active) | -0.107 | 0.105 | 0.071 | 0.012 | -0.089 | -0.11 | -0.021 | -0.046 | -0.016 | 0.035 | 0.022 | 0.009 | -0.131
ILK (UniProt Q13418) | 0.029 | -0.024 | 0.059 | -0.03 | -0.072 | 0.016 | -0.034 | -0.019 | 0.011 | -0.002 | 0.002 | -0.084 | -0.002 | -0.026 | -0.061 | -0.032 | 0.038 | 0.007 | -0.04 | 0.013
INTS3 (UniProt Q68E01) | 0.038 | 0.02 | 0.05 | -0.029 | -0.017 | -0.083 | 0.072 | -0.018 | 0.049 | 0.015 | -0.003 | 0.012 | 0.003 | 0.012 | -0.002 | -0.027 | 0.072 | -0.031 | 0.005 | 0.047
H2AFY (UniProt O75367) | -0.042 | 0.013 | 0.094 | 0.131 | -0.036 | -0.001 | -0.059 | 0.056 | -0.077 | 0.104 | -0.034 | 0.079 | -0.026 | 0.106 | 0.329 (active) | 0.094 | 0.014 | 0.001 | 0 | 0
GMDS (UniProt O60547) | 0.057 | 0.012 | 0.027 | -0.088 | -0.034 | -0.023 | 0.019 | 0.042 | -0.033 | 0.019 | 0.036 | -0.057 | -0.017 | 0.042 | 0.003 | -0.059 | 0.123 | 0.016 | 0.023 | -0.012
KCTD20 (UniProt Q7Z5Y7) | 0.17 | 0.02 | 0.052 | 0.046 | 0.007 | -0.055 | 0.018 | -0.037 | 0.048 | 0.025 | 0.05 | -0.174 | 0.01 | -0.041 | -0.025 | -0.165 | -0.058 | -0.089 | -0.095 | 0.035
IMPDH2 (UniProt H0Y4R1) | -0.047 | 0.114 | 0.134 | 0.195 | 0.001 | -0.1 | 0.059 | 0.129 | 0.043 | 0.116 | -0.12 | -0.554 (active) | – | 0.101 | 0.014 | -0.014 | -0.505 (active) | -0.038 | -0.035 | 0.052
HMGN5 (UniProt Q5JSK9) | – | -0.013 | -0.03 | 0.039 | 0.054 | – | – | – | – | – | – | – | – | – | – | 0.055 | -0.111 | 0.049 | 0.055 | 0.063
JAK3 (UniProt P52333) | -0.127 | 0.014 | 0.064 | – | -0.062 | – | 0.524 | -0.488 | – | 0.014 | 0.254 | – | – | 0.06 | – | – | – | – | -0.041 | –
HNRNPM (UniProt M0R019) | -0.137 | – | – | – | – | – | – | – | – | – | – | – | – | -0.112 | – | – | – | – | – | –
IGF2BP2 isoform 6 (UniProt Q9Y6M1) | – | -0.003 | – | – | -0.153 | – | – | – | – | – | – | – | – | – | – | – | – | – | 0.289 | –
ITPRIP (UniProt Q8IWB1) | – | – | – | – | – | – | – | – | -0.143 | – | – | – | 0.994 (active) | – | -0.268 | – | – | – | – | –
HMGA1 isoform 2 (UniProt P17096) | – | 0.019 | – | – | 0.034 | 0.027 | 0.875 (active) | -0.339 | 0.053 | -0.106 | 0.289 | 0.102 | 0.085 | – | 0.034 | – | – | -0.255 | -0.038 | -0.442
HNRNPUL1 (UniProt M0R247) | – | – | 0.109 | – | – | – | 0.004 | 0.037 | – | – | -0.042 | – | -0.03 | – | – | – | – | – | – | –
HOMER3 (UniProt Q9NSC5) | – | 0.123 | -0.129 | – | -0.011 | – | 0.037 | -0.071 | – | 0.028 | -0.066 | – | – | – | – | – | – | – | 0.069 | –
HYDIN (UniProt Q4G0P3) | -0.075 | 0.081 | – | 0.089 | 0.021 | 0.76 | – | – | 0.028 | – | – | -0.041 | – | 0.045 | 0.414 | 0.172 | -0.02 | – | -0.154 | –
ITM2B (UniProt Q9Y287) | 0.021 | – | 0.258 | – | – | -0.012 | -0.141 | 0.069 | -0.053 | -0.012 | 0.015 | 0.007 | 0.037 | 0.16 | 0.074 | – | – | 0.006 | – | 0.008
HECW2 (UniProt Q9P2P5) | 0.026 | – | – | -0.213 | – | -0.04 | – | – | 0.055 | 0.065 | – | -0.002 | 0.102 | -0.087 | -0.099 | 0 | 0.153 | 0.114 | – | 0.117
GPLD1 (UniProt P80108) | – | – | – | – | – | – | – | – | 0.236 | -0.13 | – | – | – | – | -0.452 | – | – | – | – | –
IGFBP4 (UniProt P22692) | – | -0.171 | -0.281 | – | -0.002 | 0.04 | -0.063 | 0.009 | 0.016 | -0.028 | -0.149 | -0.083 | 0.045 | – | -0.084 | – | – | -0.005 | 0.454 (active) | 0.005
ISL2 (UniProt Q96A47) | – | – | -0.108 | – | – | 0.018 | 0.832 (active) | -0.397 (active) | 0.028 | -0.107 | 0.36 | 0.032 | -0.042 | – | 0.025 | – | – | – | – | –
GORASP1 (UniProt Q9BQQ3) | 0.011 | -0.016 | – | -0.065 | 0.092 | -0.019 | -0.025 | 0.08 | 0.03 | 0.016 | -0.052 | -0.035 | 0.018 | 0.008 | -0.071 | 0.108 | -0.009 | -0.037 | 0.076 | 0.016
H3-3A (UniProt P84243) | 0.027 | 0.015 | 0.067 | -0.017 | -0.006 | – | 0.027 | -0.025 | – | -0.028 | 0.021 | – | 0.063 | -0.04 | – | 0.132 | -0.034 | – | -0.032 | –
